Results on five compounds are retold here after PubChem BioAssay (NCATS).

The target in assay [1] is Lysosomal acid glucosylceramidase (Homo sapiens) (UniProt P04062). The assay can be described thus: Glucocerebrosidase-p2 (AID 348; in the data active = potency below about 10 µM; note: potency is the fitted concentration of half-maximal effect). The following applies: purified GBA, blue fluorogenic substrate, 40 min. Put shortly:
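Compounds titrated from 0.6 nM upwards against 0.2 nM enzyme in pH 5.9 citric acid/KH2PO4, taurocholate, tween-20; blue fluorogenic substrate 80 uM, 40 min room temperature, stopped and read Ex 365/Em 440 for AC50.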

For assay [2], the target named is Cytochrome P450 1A2 (Homo sapiens) (UniProt P05177). The assay can be described thus: p450-cyp1a2 (AID 410; calls by dose curve; note: potency is the fitted concentration of half-maximal effect). In short, it runs like this: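 Luminescent readout of luciferin formed from Luciferin-ME by human CYP1A2; data normalized against complete inhibition by 57 uM furafylline. Enzyme 20nM, substrate 100uM at Km, 100mM KPO4 buffer, 60 min reaction at room temperature.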
Cytochrome P450 1A2 (Homo sapiens), sequence (P05177 whole entry, looked up): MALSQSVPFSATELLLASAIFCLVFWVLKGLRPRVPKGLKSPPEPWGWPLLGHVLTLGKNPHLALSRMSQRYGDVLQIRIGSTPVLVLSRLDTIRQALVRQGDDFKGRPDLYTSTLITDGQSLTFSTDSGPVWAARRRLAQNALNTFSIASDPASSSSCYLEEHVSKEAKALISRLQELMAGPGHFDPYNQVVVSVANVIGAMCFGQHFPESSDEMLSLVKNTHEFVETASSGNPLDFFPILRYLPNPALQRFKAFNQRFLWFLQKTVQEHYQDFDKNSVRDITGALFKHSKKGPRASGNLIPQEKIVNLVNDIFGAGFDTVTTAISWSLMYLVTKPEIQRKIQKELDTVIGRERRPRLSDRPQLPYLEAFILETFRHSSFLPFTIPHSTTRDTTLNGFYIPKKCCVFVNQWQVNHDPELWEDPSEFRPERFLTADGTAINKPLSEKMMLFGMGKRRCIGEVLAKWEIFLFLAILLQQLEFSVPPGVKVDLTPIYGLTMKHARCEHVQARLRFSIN

A short description of assay [3]: NFAT Signaling Pathway (AID 444; active = well fitted curve in either direction with a large enough effect, not every such curve was filed as active;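 note: carbachol stimulus at about its EC50 of 1 µM final; % is set by controls: 0 for no effect and ±100 for the full control effect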). The following applies: Jurkat NFAT-bla M1, carbachol, beta-lactamase ratio, 5 h; at 7.69 µM (top of the series) unless noted. Put shortly:
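Jurkat cells with NFAT-driven β-lactamase reporter and co-expressed M1 receptor, stimulated with carbachol (final 1 uM, ~EC50), compound titration, 5 h at 37 °C. CCF4 loaded 1 h at RT; 460/530 nm ratio gave %activity and AC50.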

Assay [4] in a line: Stat Signaling Pathway (AID 446; active = well fitted curve in either direction with a large enough effect, not every such curve was filed as active;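 note: ME-180 cervical cancer cells given 40 pM IL-6 alongside compound; SIE-controlled beta-lactamase reporter measured as 460/530 nm FRET emission ratio; % is set by controls: 0 for no effect and ±100 for the full control effect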). Put shortly: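 Reporter line: ME-180 cervical carcinoma, SIE-beta-lactamase. Treatment: compound with 40 pM IL-6, 5 hrs, 37 C, in low-serum OPTI-MEM with 10 mM HEPES pH 7.3. Detection: 460/530 nm fluorescence.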
Assay [5] addresses Glucocorticoid receptor (Homo sapiens) (UniProt P04150). The assay is described as follows: GR-GFP Redistribution (AID 450;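 active = compounds whose dose series gives a full or clear partial fitted curve of increased nuclear translocation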; note: potency is the fitted concentration of half-maximal effect). As to conditions: U2OS GR-GFP nuclear translocation, laser cytometry, 2 h.
For assay [6] the target is unchanged. The assay can be described thus: GR-EFC Redistribution (AID 451; calls by dose curve; note: potency is the fitted concentration of half-maximal effect). As to conditions: CHO-K1 GR-EFC translocation, beta-gal luminescence, 2 h. Put shortly:
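CHO-K1 cells expressing nuclear EA and GR-ED fragments of b-gal; compounds titrated up to 46 uM final, 2 h at 37 C. GR nuclear translocation read as complemented b-gal luminescence after 1 h RT detection.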

Assay [7] addresses 3',5'-cyclic-AMP phosphodiesterase 4B (Homo sapiens) (UniProt Q07343). The assay can be described thus: qHTS Assay for Inhibitors of PDE-IV (AID 607; active = well fitted activation curve with a large enough effect in the main read-out, with a control signal flat, not every such curve was filed as active; note: potency is the fitted concentration of half-maximal effect). Put shortly:
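Cell-based read-out of cAMP via a modified cyclic nucleotide-gated channel and membrane potential dye (535/590 nm) in HEK293 cells expressing PDE4 endogenously. Compounds tested up to 22.9 uM final; 100 uM RO 20-1724 reference.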

In assay [8] the target is Cytochrome P450 3A4 (Homo sapiens) (UniProt P08684). The assay is described as follows: qHTS Assay for Inhibitors and Substrates of Cytochrome P450 3A4 (AID 884). Note: potency is the fitted concentration of half-maximal effect; nearly all actives have a fitted effect of over 50% in size. In short, it runs like this:
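20 nM human CYP3A4 with 25 uM Luciferin-PPXE (at KM) in 200 mM KPO4, preincubated 10 min with compound; NADPH regeneration started a 60 min RT reaction. Luciferin detected by luminescence, normalized to 57 uM ketoconazole as full inhibition.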
In general terms: Quantitative high-throughput screening tests each substance at several concentrations.

The target is the same in assay [9]. The assay is described as follows: qHTS Assay for Activators of Cytochrome P450 3A4 (AID 885). Note: nearly all actives have a fitted effect of over 65% in size. In short, it runs like this: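 Signal was normalized against complete inhibition by 57 uM ketoconazole. The reaction used 20nM CYP3A4 with 25uM Luciferin-PPXE, 10-min compound preincubation and a 60-min NADPH-supported step at RT.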
Assay [10] in a line: qHTS Assay for Identification of Small Molecule Agonists for Hypoxia Response Element Signaling Pathway (AID 914; active = well fitted activation curve with a large enough effect in the signal ratio, with a control signal flat, not every such curve was filed as active; the % refers to the signal ratio; note: % of control where 0% means no effect). As to conditions: ME-180 HRE-bla reporter, beta-lactamase ratio, CoCl2, 17 h; activation: active compounds read high. Put shortly:
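AC50 values come from titration-series %Activity, taken as the 460/530nm ratio of CCF4 fluorescence (excitation 405nm). CellSensor HRE-bla ME-180 cells were treated 17 hours at 37 C with compound plus an EC50 level of CoCl2.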

The target in assay [11] is Dual specificity protein kinase CLK4 (Homo sapiens) (UniProt Q9HAZ1). The assay is described as follows: qHTS Assay for Inhibitors of CDC-like Kinase 4 (Kinase-Glo Assay) (AID 1770). Note: nearly all actives have a fitted effect of over 65% in size. Note: potency is the fitted concentration of half-maximal effect. In short, it runs like this: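 25 nM Clk4 with 100 uM RS repeat peptide and 1 uM ATP (final) in Tris pH7.5, 10 mM MgCl2, 4.5 h at room temperature. Remaining ATP measured by Kinase-Glo luciferase luminescence.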
Dual specificity protein kinase CLK4 (Homo sapiens), sequence (Q9HAZ1 whole entry, looked up): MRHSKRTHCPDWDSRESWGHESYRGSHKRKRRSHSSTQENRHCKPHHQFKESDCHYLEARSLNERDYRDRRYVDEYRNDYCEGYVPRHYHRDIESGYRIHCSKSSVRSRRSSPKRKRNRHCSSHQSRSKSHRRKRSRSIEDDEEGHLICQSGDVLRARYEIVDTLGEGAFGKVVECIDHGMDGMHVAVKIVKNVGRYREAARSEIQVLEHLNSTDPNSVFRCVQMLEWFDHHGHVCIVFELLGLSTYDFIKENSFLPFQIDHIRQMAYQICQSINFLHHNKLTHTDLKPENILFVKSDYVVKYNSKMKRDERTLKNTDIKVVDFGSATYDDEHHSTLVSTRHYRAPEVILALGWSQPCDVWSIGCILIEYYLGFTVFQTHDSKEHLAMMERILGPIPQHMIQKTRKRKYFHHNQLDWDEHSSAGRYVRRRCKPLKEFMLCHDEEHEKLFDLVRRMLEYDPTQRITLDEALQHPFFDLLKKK

Assay [12] has the same target. The assay can be described thus: qHTS Assay for Inhibitors of CDC-like Kinase 4 (ADP-FP Assay) (AID 1795). Note: nearly all actives have a fitted effect of over 60% in size. Note: potency is the fitted concentration of half-maximal effect. Put shortly:
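Recombinant Clk4 (6.25 nM) phosphorylated 100 uM RS repeat peptide with 1 uM ATP in 25 mM Tris pH 7.5, 10 mM MgCl2, 0.5 mM EGTA, 2.5 mM DTT, 0.01% Triton X-100 for 1 h. ADP was detected by Transcreener ADP2 competitive fluorescence polarization after 30 min at room temperature.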

Assay [13] addresses Mitogen-activated protein kinase 10 (Mus musculus) (UniProt Q61831). The assay is described as follows: JNK3 AlphaScreen Assay (AID 530; active = well fitted curve in either direction with a large enough effect, not every such curve was filed as active;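 note: kinase came from lysate of stimulated human HepG2 cells; signal reports phosphorylation of biotinylated GST-cJun 1-79 at Ser73 with 10 µM ATP; % is set by controls: 0 for no effect and ±100 for the full control effect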). Put shortly: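 Pre-activated (IL-1β/TNFα) JNK3 in HepG2 lysates phosphorylates biotin-GST-cJun(1-79), 10 uM ATP; anti-phospho-cJun(Ser73) AlphaScreen read at room temperature, pH 7.6 Tris buffer. Compounds pre-incubated 15 min as titrations.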
(Bead proximity is the source of the signal in Alpha formats.)

Assay [14] deals with Cytochrome P450 2C19 (Homo sapiens) (UniProt P33261). The assay is described as follows: qHTS Assay for Inhibitors and Substrates of Cytochrome P450 2C19 (AID 899). Note: potency is the fitted concentration of half-maximal effect; nearly all actives have a fitted effect of over 60% in size. Put shortly:
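Signal comes from luciferase acting on luciferin released by CYP2C19-mediated hydroxylation of Luciferin-H EGE, 10uM (KM). Assay mix: 5nM enzyme, 50mM KPO4; 60 min at 37C with NADPH regeneration. Data normalized against 57uM ketoconazole.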

Assay [15] concerns the target Ubiquitin carboxyl-terminal hydrolase 1 (Homo sapiens) (UniProt O94782). The assay can be described thus: Inhibitors of USP1/UAF1: Pilot qHTS (AID 504865).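 Note: rhodamine fluorescence freed from ubiquitin-rhodamine substrate followed over time; top concentration of the series differs between compounds; % is set by controls: 0 for no effect and ±100 for the full control effect; nearly all actives have a fitted effect of over 35% in size.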 Put shortly:
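USP1/UAF1 complex at 1 nM preincubated 15 min at room temperature with compound, then Ub-Rho substrate added at 150 nM final. Fluorescence (480/540 nm) read kinetically in 50 mM HEPES pH 7.8, 0.5 mM EDTA, 1 mM TCEP, 0.1 mg/ml BSA, 0.01% Tween-20.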

Assay [16] concerns the target Cytochrome P450 2D6 (Homo sapiens) (UniProt P10635). The assay can be described thus: qHTS Assay for Inhibitors and Substrates of Cytochrome P450 2D6 (AID 891). Note: potency is the fitted concentration of half-maximal effect; nearly all actives have a fitted effect of over 60% in size. Put shortly:
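Human CYP2D6 (5 nM) with 30 uM Luciferin-ME EGE (at Km) in 100 mM KPO4, compound preincubated 10 min, then NADPH regeneration system for 60 min at room temperature. Luciferin read by luminescence; normalized to 1.43 uM quinidine.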

Assay [17] concerns the target Dual specificity protein kinase CLK4 (Homo sapiens) (UniProt Q9HAZ1). The assay is described as follows: qHTS Assay for Inhibitors of CDC-like Kinase 4 (ADP-Glo Assay) (AID 1771). Note: % is set by controls: 0 for no effect and ±100 for the full control effect; nearly all actives have a fitted effect of over 70% in size. Put shortly: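 Luminescence from ADP-Glo reports ADP produced by 25 nM Clk4 acting on 100 uM RS repeat peptide with 1 uM ATP over 1 hr at room temperature; residual ATP is depleted before ADP is converted to ATP for detection.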

Assay [18] can be described thus: AP1 Signaling Pathway (AID 357; active = well fitted curve in either direction with a large enough effect, not every such curve was filed as active; note: % is set by controls: 0 for no effect and ±100 for the full control effect). As to conditions: ME-180 (cervical carcinoma) AP-1-bla reporter, EGF-induced, beta-lactamase ratio, 5 h; at 7.69 µM (top of the series) unless noted. In short, it runs like this: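 In this screen, ME-180 cells in Opti-MEM with 0.5% dialyzed FBS received EC50 EGF and compound titrations for 5 h. AP-1 reporter beta-lactamase was detected via CCF4 ratio, giving AC50 for positive and negative modulators.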

The structures appear in SMILES notation. Values without a mark were called inactive. Results filed as inconclusive are left out. Activity calls are given as the source filed them. Unless noted, calls come from the whole dose curve; as a rule, active = well fitted curve in the direction sought with a large enough effect; inconclusive = small, poorly fitted or top-dose-only effect, or another doubt; inactive = no such curve, though single readings can be large; an effect the other way counts as inactive or inconclusive.

Cytochrome P450 3A4 (Homo sapiens), sequence (P08684 whole entry, looked up): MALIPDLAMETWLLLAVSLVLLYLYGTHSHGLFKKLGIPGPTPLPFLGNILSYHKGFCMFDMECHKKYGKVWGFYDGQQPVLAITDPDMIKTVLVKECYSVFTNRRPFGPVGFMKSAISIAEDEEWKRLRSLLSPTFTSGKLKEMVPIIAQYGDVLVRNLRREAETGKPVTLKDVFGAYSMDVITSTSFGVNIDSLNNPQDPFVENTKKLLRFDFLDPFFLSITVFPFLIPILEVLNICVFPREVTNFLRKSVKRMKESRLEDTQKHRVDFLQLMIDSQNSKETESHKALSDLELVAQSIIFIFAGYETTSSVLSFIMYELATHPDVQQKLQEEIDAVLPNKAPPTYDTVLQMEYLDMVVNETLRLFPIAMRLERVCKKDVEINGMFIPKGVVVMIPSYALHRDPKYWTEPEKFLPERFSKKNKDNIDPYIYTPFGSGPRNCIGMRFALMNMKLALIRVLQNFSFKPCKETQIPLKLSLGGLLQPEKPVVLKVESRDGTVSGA
3',5'-cyclic-AMP phosphodiesterase 4B (Homo sapiens), sequence (Q07343 whole entry, looked up): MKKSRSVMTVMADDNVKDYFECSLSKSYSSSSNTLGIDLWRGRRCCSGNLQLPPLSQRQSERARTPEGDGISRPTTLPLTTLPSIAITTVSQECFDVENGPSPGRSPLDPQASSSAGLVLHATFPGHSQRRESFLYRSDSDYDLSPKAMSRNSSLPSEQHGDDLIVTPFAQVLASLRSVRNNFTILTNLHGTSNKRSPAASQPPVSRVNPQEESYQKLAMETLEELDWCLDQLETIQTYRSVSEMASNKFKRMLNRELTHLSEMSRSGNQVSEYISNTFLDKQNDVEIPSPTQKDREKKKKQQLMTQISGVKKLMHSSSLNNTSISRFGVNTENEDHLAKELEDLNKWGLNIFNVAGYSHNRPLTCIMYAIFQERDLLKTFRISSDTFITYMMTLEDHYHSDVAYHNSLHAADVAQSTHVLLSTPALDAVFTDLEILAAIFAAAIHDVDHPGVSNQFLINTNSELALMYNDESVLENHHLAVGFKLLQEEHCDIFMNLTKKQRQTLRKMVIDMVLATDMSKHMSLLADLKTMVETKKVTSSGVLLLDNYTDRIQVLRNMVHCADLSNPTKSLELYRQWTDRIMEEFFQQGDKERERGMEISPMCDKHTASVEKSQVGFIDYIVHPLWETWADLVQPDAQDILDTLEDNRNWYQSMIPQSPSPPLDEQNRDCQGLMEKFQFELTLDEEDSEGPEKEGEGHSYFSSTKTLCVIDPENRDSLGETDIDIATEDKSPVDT
Glucocorticoid receptor (Homo sapiens), sequence (P04150 whole entry, looked up): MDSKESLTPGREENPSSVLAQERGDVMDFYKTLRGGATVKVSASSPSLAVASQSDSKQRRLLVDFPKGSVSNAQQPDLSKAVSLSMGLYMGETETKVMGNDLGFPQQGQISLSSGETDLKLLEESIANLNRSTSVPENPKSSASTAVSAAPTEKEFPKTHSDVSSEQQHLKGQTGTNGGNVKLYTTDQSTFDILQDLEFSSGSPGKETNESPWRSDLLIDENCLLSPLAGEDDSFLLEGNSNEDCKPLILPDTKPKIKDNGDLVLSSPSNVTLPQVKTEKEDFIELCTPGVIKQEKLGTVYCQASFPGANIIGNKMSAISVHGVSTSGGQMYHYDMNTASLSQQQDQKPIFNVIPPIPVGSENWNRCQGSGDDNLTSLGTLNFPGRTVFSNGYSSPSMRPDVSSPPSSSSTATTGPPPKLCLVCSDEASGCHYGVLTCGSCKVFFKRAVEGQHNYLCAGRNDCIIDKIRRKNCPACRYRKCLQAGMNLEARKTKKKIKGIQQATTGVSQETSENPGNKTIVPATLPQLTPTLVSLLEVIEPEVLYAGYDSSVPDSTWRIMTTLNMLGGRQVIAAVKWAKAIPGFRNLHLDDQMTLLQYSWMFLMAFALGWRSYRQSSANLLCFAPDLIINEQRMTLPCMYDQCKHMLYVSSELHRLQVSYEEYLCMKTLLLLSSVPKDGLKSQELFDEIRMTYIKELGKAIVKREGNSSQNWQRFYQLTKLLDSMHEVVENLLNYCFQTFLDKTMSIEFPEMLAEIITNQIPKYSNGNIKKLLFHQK
Ubiquitin carboxyl-terminal hydrolase 1 (Homo sapiens), sequence (O94782 whole entry, looked up): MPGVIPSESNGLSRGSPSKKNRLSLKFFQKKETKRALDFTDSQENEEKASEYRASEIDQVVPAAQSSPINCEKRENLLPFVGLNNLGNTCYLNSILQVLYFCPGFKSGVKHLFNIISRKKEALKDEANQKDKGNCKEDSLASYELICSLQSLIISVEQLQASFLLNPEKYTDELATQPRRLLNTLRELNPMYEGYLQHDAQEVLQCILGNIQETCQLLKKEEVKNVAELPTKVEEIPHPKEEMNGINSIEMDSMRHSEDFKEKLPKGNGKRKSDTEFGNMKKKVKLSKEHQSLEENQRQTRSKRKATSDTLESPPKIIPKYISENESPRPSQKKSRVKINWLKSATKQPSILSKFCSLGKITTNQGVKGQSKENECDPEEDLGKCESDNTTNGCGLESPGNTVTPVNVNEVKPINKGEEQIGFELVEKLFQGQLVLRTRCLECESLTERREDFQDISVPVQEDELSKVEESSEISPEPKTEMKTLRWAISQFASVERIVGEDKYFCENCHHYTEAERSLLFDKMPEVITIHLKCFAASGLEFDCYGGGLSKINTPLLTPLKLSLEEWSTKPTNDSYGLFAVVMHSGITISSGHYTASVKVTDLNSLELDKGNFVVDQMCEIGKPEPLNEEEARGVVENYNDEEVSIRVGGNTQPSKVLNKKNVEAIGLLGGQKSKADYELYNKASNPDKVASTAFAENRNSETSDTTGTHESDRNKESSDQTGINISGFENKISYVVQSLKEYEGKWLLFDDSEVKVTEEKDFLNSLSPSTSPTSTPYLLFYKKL
Lysosomal acid glucosylceramidase (Homo sapiens), sequence (P04062 whole entry, looked up): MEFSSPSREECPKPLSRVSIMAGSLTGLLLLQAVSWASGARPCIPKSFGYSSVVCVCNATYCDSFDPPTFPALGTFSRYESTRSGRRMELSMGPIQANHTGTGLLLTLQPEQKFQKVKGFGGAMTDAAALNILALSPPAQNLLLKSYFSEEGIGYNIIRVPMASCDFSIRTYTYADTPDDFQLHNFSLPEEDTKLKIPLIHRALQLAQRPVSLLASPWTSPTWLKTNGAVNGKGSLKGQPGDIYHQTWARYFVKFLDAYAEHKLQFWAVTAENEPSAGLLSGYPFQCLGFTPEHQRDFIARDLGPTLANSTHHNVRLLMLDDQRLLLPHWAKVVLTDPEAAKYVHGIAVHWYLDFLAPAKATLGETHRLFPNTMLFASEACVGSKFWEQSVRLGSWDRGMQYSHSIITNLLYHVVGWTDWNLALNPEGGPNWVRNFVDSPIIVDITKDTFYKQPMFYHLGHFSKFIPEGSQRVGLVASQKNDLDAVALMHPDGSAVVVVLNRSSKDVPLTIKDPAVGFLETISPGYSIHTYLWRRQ
Cytochrome P450 2C19 (Homo sapiens), sequence (P33261 whole entry, looked up): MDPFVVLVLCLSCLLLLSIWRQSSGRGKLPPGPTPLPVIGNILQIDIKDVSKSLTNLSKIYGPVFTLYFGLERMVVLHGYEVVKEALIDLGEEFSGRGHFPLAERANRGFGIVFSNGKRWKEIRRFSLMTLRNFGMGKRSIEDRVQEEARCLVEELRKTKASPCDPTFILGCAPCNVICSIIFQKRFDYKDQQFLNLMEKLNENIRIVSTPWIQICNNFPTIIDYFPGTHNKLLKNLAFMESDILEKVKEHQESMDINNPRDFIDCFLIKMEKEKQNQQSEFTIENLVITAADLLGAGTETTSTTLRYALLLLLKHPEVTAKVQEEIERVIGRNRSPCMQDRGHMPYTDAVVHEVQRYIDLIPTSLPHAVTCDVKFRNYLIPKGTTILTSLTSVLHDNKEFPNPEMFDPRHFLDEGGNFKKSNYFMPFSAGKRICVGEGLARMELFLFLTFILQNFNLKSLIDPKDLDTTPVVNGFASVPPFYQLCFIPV

Regarding `COc1cccc(-c2ccc3ncnc(NCc4cnc(C)cn4)c3c2)c1`, the Potency in assay [1] is > 11.4 µM; in assay [2] it was 2.51 µM (active); in [5], > 46 µM; in assay [6], > 46 µM; in [8], 7.94 µM (active); in [11], 3.16 µM (active). In [12], the Potency was 1.41 µM (active). Further, the activity change, negative = inhibition in assay [3] is 27.1%. Further, the compound was called inactive in assay [4] and in assay [9]. The Potency result in assay [7] was “inactive”. The activation in assay [10] was -8.99%.

For the compound `COc1ccc(-n2c(=O)c(CCc3ccccc3)nc3cnc(OC)nc32)cc1`, the Potency is > 11.4 µM in assay [1]; 15.8 µM (active) in [2]; > 9.22 µM in assay [5]; > 46 µM in assay [6]; 2 µM (active) in [7]; 6.31 µM (active) in assay [14]. In addition, in assay [3], the activity change, negative = inhibition is 0.705%. The compound was classed as inactive in assay [4] and in assay [9]. Besides, the Potency entry in assay [13], in assay [11], in [12] and in assay [15] was “inactive” in each case. The activation in [10] was -18.9%.

In the case of `COc1ccccc1CNc1ncncc1-c1ccccc1Cl`, the Potency in [2] is 10 µM (active); in [5] it was > 46 µM; in assay [6], > 46 µM; in assay [8], 0.199 µM (active); in assay [16] it was 2 µM (active); in assay [14], 1.26 µM (active). Further, the compound was classed as inactive in assay [4] and in assay [9]. Also, the Potency entry in assay [13], in assay [7], in [11], in [17] and in assay [15] was “inactive” each time.

Regarding `Cc1cnc(CNc2ncnc3ccc(-c4ccccc4Cl)cc23)cn1`, the Potency in assay [1] is > 11.4 µM; in assay [2], 6.31 µM (active); in [5], > 46 µM; in assay [8] it was 2.51 µM (active); in [11] it was 15.8 µM (active); in assay [12], 10 µM (active). Moreover, the activity change, negative = inhibition in [18] was 14.6%. Further, in assay [9], the result was inactive.

As to `c1cn(-c2ncnc3ccc(-c4ccoc4)cc23)cn1`, the Potency in assay [1] was > 11.4 µM; in assay [2], 1.26 µM (active); in assay [5] it was > 46 µM; in [6], > 46 µM; in assay [8] it was 0.631 µM (active); in [11], 0.141 µM (active). Also, the activity change, negative = inhibition in [3] was -5.74%. In addition, the result in assay [4] and in assay [9] was inactive. For the same compound, the Potency entry in assay [13], in [7] and in assay [15] was “inactive” each time.
